Our source for the activation and outcome values is PubChem BioAssay (NCATS).

Molecules are shown by their SMILES. “And” between values parts separate entries of the source, which are not always exact repeats. Identical values can stand only once. Records with an inconclusive call do not appear. Values without a mark were called inactive. The source made the active and inactive calls. Calls come from the whole dose curve.

Assay [1] concerns the target Bile acid receptor (Homo sapiens) (UniProt Q96RI1). The assay is described as follows: qHTS assay for small molecule agonists of farnesoid X receptor signaling (AID 588527).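 Note: series mostly up to about 77 µM; 0% = vehicle basal and 100% = reference agonist.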 Particulars: HEK293T FXR-UAS-bla, beta-lactamase ratio, 16 h; activation: hits give high values. Put shortly: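 FXR-UAS-bla HEK293T, 10% dialyzed FBS; cpds up to 92 uM titration, 16 h 37 C; CCF4 dye 2 h RT; fluorescence. Normalized to chenodeoxycholic acid 100 uM (100%) and DMSO (0%); Hill fit gives EC50, efficacy.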

Assay [2] concerns the target Peroxisome proliferator-activated receptor delta (Homo sapiens) (UniProt Q03181). In words: qHTS assay for small molecule agonists of peroxisome proliferator-activated receptor delta signaling (AID 588534).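 Note: 0% = DMSO basal wells and 100% = positive control agonist at 10 µM.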 Put shortly:
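Reporter cells were plated and held 5 hrs at 37 C before compounds were added. After 18 hrs at 37 C, CCF4 dye was loaded for 2 hrs at RT and fluorescence measured.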
A general note: Quantitative high-throughput screening tests each substance at several concentrations.

Chain of Bile acid receptor (Homo sapiens) (Q96RI1 whole entry, looked up): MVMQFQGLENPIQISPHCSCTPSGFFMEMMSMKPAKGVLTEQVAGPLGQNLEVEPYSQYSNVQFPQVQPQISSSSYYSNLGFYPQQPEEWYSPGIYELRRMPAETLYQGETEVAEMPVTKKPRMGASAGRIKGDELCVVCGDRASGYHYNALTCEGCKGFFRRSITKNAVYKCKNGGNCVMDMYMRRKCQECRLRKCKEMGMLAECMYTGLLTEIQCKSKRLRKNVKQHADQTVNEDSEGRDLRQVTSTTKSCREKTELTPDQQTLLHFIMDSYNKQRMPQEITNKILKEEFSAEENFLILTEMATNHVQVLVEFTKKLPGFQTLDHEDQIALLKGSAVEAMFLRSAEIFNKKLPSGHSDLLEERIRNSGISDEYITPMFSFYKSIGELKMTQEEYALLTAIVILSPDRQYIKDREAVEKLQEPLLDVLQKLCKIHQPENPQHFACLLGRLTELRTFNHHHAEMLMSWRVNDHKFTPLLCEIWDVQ
Chain of Peroxisome proliferator-activated receptor delta (Homo sapiens) (Q03181 whole entry, looked up): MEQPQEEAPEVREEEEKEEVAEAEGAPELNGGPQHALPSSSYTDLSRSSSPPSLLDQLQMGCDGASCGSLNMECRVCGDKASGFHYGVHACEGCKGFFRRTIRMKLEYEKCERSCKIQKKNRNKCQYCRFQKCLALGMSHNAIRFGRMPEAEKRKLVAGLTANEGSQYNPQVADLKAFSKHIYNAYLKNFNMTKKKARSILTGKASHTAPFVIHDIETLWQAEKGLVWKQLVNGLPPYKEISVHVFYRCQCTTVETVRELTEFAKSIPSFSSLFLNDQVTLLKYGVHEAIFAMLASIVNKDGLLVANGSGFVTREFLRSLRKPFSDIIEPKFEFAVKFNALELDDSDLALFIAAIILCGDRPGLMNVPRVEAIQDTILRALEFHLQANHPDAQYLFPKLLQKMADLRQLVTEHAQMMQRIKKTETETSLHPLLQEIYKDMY

Regarding `CC1(C)CC(NCCCCCCNC2CC(C)(C)NC(C)(C)C2)CC(C)(C)N1`, the activation in assay [1] was 5.33%. In assay [2], the outcome was inactive.
Taken in the same sequence, the figures for `O=C1OC(O)C(C(Cl)Cl)=C1Cl` (stereo not given) were 16.6% and “inactive”.
The like results for `FC(F)(F)c1ccccc1Cl` were, in that order, -1.54% and “inactive”.
Taken in the same sequence, the figures for `CC1=CC(=O)CC(C)(C)C1(O)/C=C/C(C)=C\C(=O)O` (stereo not given) were -3.19% and “inactive”.
For the compound `Oc1cccc(Nc2ccccc2)c1`, in assay [1], the activation is 0.64%. Further, the result in assay [2] was inactive.
The like results for `O=C(O)c1cccc(C(=O)O)c1` were, in that order, -0.333% and “inactive”.
Taken in the same sequence, the figures for `Nc1ccc(N)c2c1C(=O)c1c(N)ccc(N)c1C2=O` were -0.332% and “inactive”.
The like results for `C/C(Cl)=C/CCl` were, in that order, 0.345% and “inactive”.
With `CCC(O)C(C)(C)C` (stereo not given), the activation in assay [1] was 0.367%. In assay [2], the call was inactive.
Taken in the same sequence, the figures for `Nc1cc(Cl)c([N+](=O)[O-])cc1O` were -1.43% and “inactive”.
As to `CCCCCCCC[Si](Cl)(Cl)Cl`, the activation in assay [1] is 0.799%. For the same compound, the compound was classed as inactive in assay [2].
Taken in the same sequence, the figures for `C=CC(=O)OCCCCCCOC(=O)C=C` were -0.189% and “inactive”.
The like results for `O=[N+]([O-])c1ccc2nc[nH]c2c1` were, in that order, -1.7% and “inactive”.
Regarding `CC(Cl)(Cl)C(=O)OCCOc1cc(Cl)c(Cl)cc1Cl`, the activation in assay [1] was 0.229%. Also, the call in assay [2] was inactive.
`CCCCCCCCCCCC[N+](C)(C)[O-]`: the activation in assay [1] was 8.79%. The outcome in assay [2] was inactive.
The like results for `O=C(O)C(c1ccc(Cl)cc1)c1ccc(Cl)cc1` were, in that order, -2.74% and “inactive”.
Consider `CC(C=O)Cc1ccc(C(C)(C)C)cc1` (stereo not given), for which the activation in assay [1] was 0.434% and 1.86%. Also, the call in assay [2] was inactive.
Turning to `CCNc1cc(O)ccc1C`, in assay [1], the activation is 2%. The outcome in assay [2] was inactive.
On to `C=C[Si](OCCOC)(OCCOC)OCCOC`, for which, in assay [1], the activation is -1.57%. Besides, the outcome in assay [2] was inactive.
`CCNc1ccccc1`: the activation in assay [1] is -3.11%. The call in assay [2] was inactive.
The like results for `O=c1n(CCO)c(=O)n(CCO)c(=O)n1CCO` were, in that order, 0.713% and “inactive”.
Taken in the same sequence, the figures for `C1=C/CC/C=C/CC/C=C/CC/1` were -1.27% and “inactive”.
The like results for `CC(COc1ccc(C(C)(C)C)cc1)OS(=O)OCCCl` (stereo not given) were, in that order, 3.02% and “inactive”.
Take `O=C(O)C(Oc1ccc(Cl)cc1)Oc1ccc(Cl)cc1`: in assay [1], the activation was -1.96%. Further, in assay [2], the compound was called inactive.
Take `Nc1c(N=Nc2ccc(S(=O)(=O)CCOS(=O)(=O)O)cc2)c(S(=O)(=O)O)cc2cc(S(=O)(=O)O)c(N=Nc3ccc(S(=O)(=O)CCOS(=O)(=O)O)cc3)c(O)c12`: in assay [1], the activation is 4.58%. In addition, the call in assay [2] was inactive.
